Assay outcomes as filed in PubChem.
ELG1 genotox: qHTS screen for small molecules that induce genotoxicity in human embryonic kidney (HEK293T) cells expressing luciferase-tagged ELG1; Potency, µM (top dose mostly 46 µM), for the others: top-dose activity change, positive = activation, most hits filed as activators; HEK293T ELG1-luciferase reporter, luminescence, 16 h; 330,000 tested, 1.3% active; further: % of control where 0% means no effect; nearly all actives have a fitted effect of over 60% in size
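HEK293T cells expressing luciferase-tagged ELG1 were treated with compound or DMSO for 16 hr at 37°C. Luciferase activity was then read after 30 min with ONE-Glo at room temperature; rising signal flags genetic stress.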
NPC1 prom act: qHTS Assay for NPC1 Promoter Activators; Huh7 NPC1 promoter luciferase reporter, 24 h; Potency, µM (doses to about 9.22 µM), for inactives: at the top dose activation, actives largely listed as activators; 320,000 tested, 2.4% active; further: % of control where 0% means no effect; nearly all actives have a fitted effect of over 60% in size
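In 1536-well qHTS, Huh7 cells harboring an NPC1 promoter–luciferase construct received compound for 24 h; activation was quantified by luminescence following luciferase reagent addition.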
Rab9 prom act: qHTS Assay for Rab9 Promoter Activators. Potency, µM (series often up to 9.22 µM), for inactives: at the top dose activation, negative = inhibition, usual class: activators. Huh7 Rab9 promoter-luciferase reporter, luminescence, 24 h. 320,000 tested, 2.8% active; further: % of control where 0% means no effect; nearly all actives have a fitted effect of over 60% in size
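Quantitative HTS format; Huh7 Rab9-luciferase reporter cells (1500/well) receive compound 2 h post-plating, incubate 24 h at 37 °C, then get luciferase reagent for 10 min before luminescence reading.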
FLuc modulator: qHTS profiling assay for firefly luciferase inhibitor/activator using purifed enzyme and Km concentrations of substrates (counterscreen for miR-21 project); Luciferin 4-monooxygenase (Photinus pyralis), P08659; purified FLuc, Km substrates, luminescence inhibition; Potency, µM (top dose mostly 57.5 µM), for inactives: at the highest dose activity change, negative = inhibition, hits mostly inhibitors; 360,000 tested, 6.9% active; AID 588342, 2011;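 further: plate controls were vehicle for no effect and reference inhibitor for full effect; nearly all actives have a fitted effect of over 55% in size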
Target sequence (P08659 whole entry, looked up): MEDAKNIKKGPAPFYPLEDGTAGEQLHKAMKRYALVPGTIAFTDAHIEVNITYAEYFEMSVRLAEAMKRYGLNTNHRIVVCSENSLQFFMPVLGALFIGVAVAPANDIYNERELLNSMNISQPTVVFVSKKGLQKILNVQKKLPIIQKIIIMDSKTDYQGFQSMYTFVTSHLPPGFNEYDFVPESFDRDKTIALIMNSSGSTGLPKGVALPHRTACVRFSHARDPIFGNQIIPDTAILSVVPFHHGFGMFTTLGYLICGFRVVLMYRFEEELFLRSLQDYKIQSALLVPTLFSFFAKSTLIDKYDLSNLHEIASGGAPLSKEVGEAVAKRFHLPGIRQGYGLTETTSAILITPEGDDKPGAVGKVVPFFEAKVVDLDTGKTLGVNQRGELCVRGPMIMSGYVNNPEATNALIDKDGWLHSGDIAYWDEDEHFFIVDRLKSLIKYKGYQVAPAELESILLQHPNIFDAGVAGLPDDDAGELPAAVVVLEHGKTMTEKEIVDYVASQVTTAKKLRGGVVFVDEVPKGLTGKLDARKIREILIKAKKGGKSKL
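Purified P. pyralis luciferase (10nM final) with 10uM D-luciferin and 10uM ATP (Km levels) in 50mM Tris acetate pH 7.5, 10mM Mg acetate, 0.01% Tween-20, 0.05% BSA; qHTS 6-point titration, ~60 µM downward; luminescence read.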
SMN2 splice up: qHTS Assay for Enhancers of SMN2 Splice Variant Expression; HEK293 SMN2-luciferase splicing reporter, luminescence, 30-36 h; Potency, µM (top dose mostly 46.1 µM), for the others: at the top dose activity change, positive = activation, usual class: activators; 210,000 tested, 2.8% active; AID 1458, 2008; further: % of control where 0% means no effect; nearly all actives have a fitted effect of over 55% in size
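qHTS luciferase splicing reporter: luminescence rises when SMN2 exon 7 is included in transfected HEK293 cells. Compound exposure lasted 30-36 h at 37C, with 4.5 mM final sodium butyrate as control, followed by a ONE-Glo read.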
Starred values were filed as active, the others as inactive; ! = not confirmed by another sample. Only some compounds are listed: those with a hit (about 7.5% of all), similar ones and a draw of the others. The call rests on the fitted dose curve; in most records, active means well fitted curve in the direction sought with a large enough effect; inconclusive means small, poorly fitted or top-dose-only effect, or another doubt; inactive means no such curve, though single readings can be large; an effect the other way counts as inactive or inconclusive. Potency means the concentration at half of the fitted maximal effect.

For O=C(N/N=C/c1cccc2ccccc12)c1ccc(CN2CCOCC2)cc1 the results were ELG1 genotox -7.7%, NPC1 prom act -3.9%, Rab9 prom act 0.5% and FLuc modulator 16.9µM*.
For COc1ccccc1CCNC(=O)c1ccc(-c2nc(CSc3ccc(C)cc3)c(C)o2)cc1 the results were FLuc modulator -12.2%.
`Cc1cccc(-c2noc(CSc3ccccc3)n2)c1` gave ELG1 genotox inconclusive, NPC1 prom act 2.51µM*, Rab9 prom act 3.55µM*, FLuc modulator 9.53µM* and SMN2 splice up inconclusive.
`O=C(CSc1c2c(nc3ccccc13)CCC2)Nc1ccc(F)cc1F` gave FLuc modulator -12.6% and SMN2 splice up -5.4%.
`CCCn1c(C)nc2c(NCC(C)(C)CN(C)C)nc(C)nc21` gave SMN2 splice up -3.8%.
CC(C)c1c(C(=O)N/N=C/c2ccncc2)nnn1-c1nonc1N was read as ELG1 genotox 0.5%, NPC1 prom act 3.1%, Rab9 prom act -3.6% and FLuc modulator inconclusive.
Screening COc1ccc(C)cc1NC(=O)C1CCCN1S(=O)(=O)c1ccccc1F (stereo not given) returned ELG1 genotox -6.9%, NPC1 prom act -1.6%, Rab9 prom act 0.8% and FLuc modulator 1.7%.
Screening O=C(Nc1nnc(S(=O)(=O)Nc2ccccc2)s1)C1CCCCC1 returned ELG1 genotox 0.4%, NPC1 prom act -3.2%, Rab9 prom act -5.9% and FLuc modulator 8.49µM*!.
Cc1ccc(C(=O)Nc2nnc(COc3ccccc3)s2)cc1 was read as ELG1 genotox 4.1%, NPC1 prom act 1.1%, Rab9 prom act -7.7% and FLuc modulator 1.4%.
Screening C/C(=N\Nc1ccc(F)cc1F)c1ccccc1O returned ELG1 genotox inconclusive, NPC1 prom act 1.5%, Rab9 prom act 12.1%, FLuc modulator 19µM* and SMN2 splice up 6.9%.
Screening CCOc1ccc(CCNC(=O)c2cc(C)nc3c2c(C)nn3-c2cccc(F)c2)cc1 returned FLuc modulator -1.2%.
COc1ccc(/C=C/C(=O)Nc2ccc(-c3nnc4n3CCCCC4)cc2)c(OC)c1 was read as ELG1 genotox -7.3%, NPC1 prom act 4.5%, Rab9 prom act 1.3%, FLuc modulator 26.9µM* and SMN2 splice up -11.8%.
Screening O=C/C(=C\Nc1ccccn1)c1nc2ccccc2o1 returned ELG1 genotox 0.7%, NPC1 prom act 13.4%, Rab9 prom act 5.5%, FLuc modulator 13.5µM* and SMN2 splice up 24.6%.
Screening COC(=O)Nc1nc2ccc(Br)cc2s1 returned ELG1 genotox inconclusive, NPC1 prom act 27.7%, Rab9 prom act 1.41µM*, FLuc modulator -10.3% and SMN2 splice up 26.2%.
For C(=N\N=C\c1cccs1)/c1cccs1 the results were ELG1 genotox 5.5%, NPC1 prom act inconclusive, Rab9 prom act 2µM*, FLuc modulator 2.13µM* and SMN2 splice up inconclusive.
O=C(N=C1SC2CS(=O)(=O)CC2N1CCc1ccccc1)C1CC1 (stereo not given) was read as ELG1 genotox 2.6%, NPC1 prom act -4.5%, Rab9 prom act 8.0% and FLuc modulator 0.4%.
Screening CC1=NN(c2ccc(Cl)c(C(=O)O)c2)C(=O)/C1=C\c1ccc(-c2ccc(C(=O)O)cc2)o1 returned ELG1 genotox 1.3%, NPC1 prom act 0.3%, Rab9 prom act 4.7%, FLuc modulator 26.9µM* and SMN2 splice up 25.6%.
Screening CSc1ccccc1C(=O)NCCSc1ccccc1 returned ELG1 genotox inconclusive, NPC1 prom act 10.9%, Rab9 prom act 11.8%, FLuc modulator -18.2% and SMN2 splice up 26.6%.
For COc1ccccc1C(=O)Nc1ccc(S(=O)(=O)Nc2cnc3ccccc3n2)cc1 the results were ELG1 genotox 4.0%, NPC1 prom act -7.8%, Rab9 prom act 0.3% and FLuc modulator -2.5%.
COc1ccccc1CNC(=O)c1cccc(S(=O)(=O)N(C)c2ccccc2)c1 was read as ELG1 genotox -2.8%, NPC1 prom act -2.2%, Rab9 prom act -1.4% and FLuc modulator -0.1%.
Screening CC(C)C(=O)NCCc1c[nH]c2ccccc12 returned ELG1 genotox 1.1%, NPC1 prom act 6.3%, Rab9 prom act 0.3%, FLuc modulator -6.1% and SMN2 splice up 1.5%.
For CC1(C)Cc2[nH]c3ccccc3c2C(C)(C)N1 the results were ELG1 genotox -7.4%, NPC1 prom act -1.5%, Rab9 prom act 2.9% and FLuc modulator 1.2%.
`COc1cc(OC)c2c(=O)cc(-c3cccnc3)oc2c1` gave ELG1 genotox inconclusive, NPC1 prom act -3.4%, Rab9 prom act 0.9% and FLuc modulator inconclusive.
Screening NC(=O)COC(=O)c1c2c(nc3ccccc13)CCCCC2 returned ELG1 genotox -1.7%, NPC1 prom act -4.0%, Rab9 prom act -1.1%, FLuc modulator -2.9% and SMN2 splice up 4.1%.
For COc1cccc(OC)c1C(=O)OCc1c(-c2ccccc2)ncc2ccccc12 the results were ELG1 genotox -2.7%.
CCC(=O)Nc1ccc(NC(=O)c2ccco2)cc1 was read as ELG1 genotox inconclusive, NPC1 prom act 2.82µM*, Rab9 prom act 2.82µM*, FLuc modulator 19µM* and SMN2 splice up 27.3%.
For CN(C(=O)c1ccccc1)c1nc2ccccc2s1 the results were ELG1 genotox inconclusive, NPC1 prom act 0.282µM*, Rab9 prom act 0.562µM*, FLuc modulator 0.849µM* and SMN2 splice up 4.47µM*.
`O=C(/C=C/c1ccco1)Nc1ccccc1C(=O)Nc1cccc(C(=O)O)c1` gave ELG1 genotox 3.9%, NPC1 prom act 1.9%, Rab9 prom act 1.3% and FLuc modulator 3.01µM*.
N#Cc1c(/N=C/c2cc3ccccc3s2)sc2c1CCC2 was read as ELG1 genotox inconclusive, NPC1 prom act 1.41µM*, Rab9 prom act 1.41µM*, FLuc modulator inconclusive and SMN2 splice up 10µM*.
COC(=O)c1ccccc1NC(=O)Nc1cccnc1 was read as ELG1 genotox -0.2%, NPC1 prom act 10.6%, Rab9 prom act 4.2%, FLuc modulator 15.1µM* and SMN2 splice up 9.0%.
